Source: PubChem BioAssay (Tox21)
Inconclusive results are not listed. The source made the active and inactive calls. Unless noted, calls come from the whole dose curve.

Experiments:
[1] = Nuclear factor erythroid 2-related factor 2/antioxidant responsive element (Nrf2/ARE) small molecule agonists: qHTS cell viability counter screen in human keratinocytes (AID 1919968; active = well fitted curve in the direction sought with a large enough effect in the repeat runs; an effect the other way counts as inactive or inconclusive; note: nearly all actives have a fitted effect of over 55% in size)
In short: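 Cells of the KeratinoSens line were plated at 1,500 per well and left for 5 h before compound transfer from DMSO stocks. After a 23 h incubation (37 C, 5% CO2), CellTiter-Fluor was added. Signal was taken as fluorescence intensity 1 h later.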

[2] = Nuclear factor erythroid 2-related factor 2/antioxidant responsive element (Nrf2/ARE) small molecule agonists: luciferase reporter gene qHTS assay in human keratinocytes (AID 1919969); note: nearly all actives have a fitted effect of over 35% in size
[3] = biological target: Gonadotropin-releasing hormone receptor (Homo sapiens) (UniProt P30968); test: Human gonadotropin-releasing hormone receptor (GnRHR) small molecule agonists, calcium flux assay in GnRHR-HEK293 cells (AID 1920063); note: nearly all actives have a fitted effect of over 35% in size
Gonadotropin-releasing hormone receptor (Homo sapiens), sequence (P30968 whole entry, looked up): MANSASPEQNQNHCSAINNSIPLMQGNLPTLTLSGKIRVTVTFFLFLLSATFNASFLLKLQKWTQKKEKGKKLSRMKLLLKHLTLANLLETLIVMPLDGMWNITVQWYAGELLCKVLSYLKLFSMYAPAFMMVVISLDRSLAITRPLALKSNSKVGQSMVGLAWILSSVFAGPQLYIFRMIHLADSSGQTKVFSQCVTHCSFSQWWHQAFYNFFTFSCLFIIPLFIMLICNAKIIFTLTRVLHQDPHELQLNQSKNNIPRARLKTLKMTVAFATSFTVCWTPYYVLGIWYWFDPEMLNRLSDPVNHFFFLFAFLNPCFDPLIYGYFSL
In short: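 Compounds dissolved in DMSO are pin-transferred onto dye-loaded GnRHR-HEK293 cells, which were seeded 18 h before at 37 C/5% CO2. Calcium signal is read as fluorescence intensity at 1 s intervals for 3 min.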

[4] = biological target: KiSS-1 receptor (Homo sapiens) (UniProt Q969F8); test: Human kisspeptin (KISS1R) small molecule agonists, calcium flux assay in KISS1R-HEK293 cells (AID 1920064; active = well fitted curve in the direction sought with a large enough effect in the repeat runs; an effect the other way counts as inactive or inconclusive)
KiSS-1 receptor (Homo sapiens), sequence (Q969F8 whole entry, looked up): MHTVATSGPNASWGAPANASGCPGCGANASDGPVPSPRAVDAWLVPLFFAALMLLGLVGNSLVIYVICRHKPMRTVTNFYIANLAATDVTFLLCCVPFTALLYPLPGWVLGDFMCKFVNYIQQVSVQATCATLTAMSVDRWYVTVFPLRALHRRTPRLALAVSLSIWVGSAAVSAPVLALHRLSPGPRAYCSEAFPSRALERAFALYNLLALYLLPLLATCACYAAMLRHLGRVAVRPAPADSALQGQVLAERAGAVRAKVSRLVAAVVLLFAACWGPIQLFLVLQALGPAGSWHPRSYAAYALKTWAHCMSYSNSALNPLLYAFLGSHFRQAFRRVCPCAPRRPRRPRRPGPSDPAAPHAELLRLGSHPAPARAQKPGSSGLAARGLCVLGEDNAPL
In short: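 Cell line: HEK293, stable human KISS1R. Dye loading 1 h at 37 C after 18 h culture. Read: kinetic fluorescence, 480/540 nm, 3 min at 1 s intervals.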

[5] = G protein-coupled receptor (GPCR) small molecule agonists, calcium flux assay: HEK293 wild type cell line counter screen (AID 1920065)
In short: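 Tox21 10K compounds, 15 concentrations each in triplicate, pin-transferred in DMSO onto dye-loaded cells; kinetic read at 480/540 nm for 3 min, 1 s intervals.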

[6] = p53 small molecule agonists, cell-based qHTS assay with human liver microsomes (AID 1963577)
In short: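 p53RE-bla cells, 4,000/well, compound added after 5 h, with human liver microsomes 0.5 mg/mL and NADPH 0.5 mg/mL final; 16 h at 37 C, then LiveBLAzer 2 h RT, fluorescence.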

[7] = p53 small molecule agonists, cell-based qHTS assay with rat liver microsomes (AID 1963578)
In short: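 p53RE-bla cells, 4,000/well, pre-incubated 5 h, then given compounds plus rat liver microsomes (0.5 mg/mL final) and NADPH (0.5 mg/mL final). Incubation 16 h at 37 C; beta-lactamase reporter read by LiveBLAzer fluorescence after 2 h at room temperature.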

[8] = p53 small molecule agonists, cell-based qHTS assay with human liver microsomes: qHTS cell viability counter screen (AID 1963579); note: nearly all actives have a fitted effect of over 45% in size
In short: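 p53RE-bla cells, 4,000/well, dosed 5 hours after plating, with human liver microsomes (0.5 mg/mL final) plus NADPH (0.5 mg/mL final), 16 hours at 37 C. Viability read as CellTiter-Glo luminescence after 30 min at room temperature.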

[9] = p53 small molecule agonists, cell-based qHTS assay with rat liver microsomes: qHTS cell viability counter screen (AID 1963580); note: nearly all actives have a fitted effect of over 45% in size
In short: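 Cytotoxicity counter screen: intracellular ATP read by CellTiter-Glo luminescence in the p53 reporter wells. HCT-116 p53RE-bla cells were treated for 16 h at 37 C alongside rat liver microsomes and NADPH, each 0.5 mg/mL final.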

[10] = p53 small molecule agonists, cell-based qHTS assay: qHTS cell viability counter screen (AID 1963581); note: nearly all actives have a fitted effect of over 45% in size
In short: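 ATP content measured by luminescence in HCT-116 p53RE-bla cells treated 16 h at 37 C, same wells as the reporter screen.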

[11] = biological target: 5-hydroxytryptamine receptor 2A (Homo sapiens) (UniProt P28223); test: 5-hydroxytryptamine receptor 2A (HTR2A) small molecule agonists, cell-based qHTS assay (AID 1963587); note: nearly all actives have a fitted effect of over 30% in size
5-hydroxytryptamine receptor 2A (Homo sapiens), sequence (P28223 whole entry, looked up): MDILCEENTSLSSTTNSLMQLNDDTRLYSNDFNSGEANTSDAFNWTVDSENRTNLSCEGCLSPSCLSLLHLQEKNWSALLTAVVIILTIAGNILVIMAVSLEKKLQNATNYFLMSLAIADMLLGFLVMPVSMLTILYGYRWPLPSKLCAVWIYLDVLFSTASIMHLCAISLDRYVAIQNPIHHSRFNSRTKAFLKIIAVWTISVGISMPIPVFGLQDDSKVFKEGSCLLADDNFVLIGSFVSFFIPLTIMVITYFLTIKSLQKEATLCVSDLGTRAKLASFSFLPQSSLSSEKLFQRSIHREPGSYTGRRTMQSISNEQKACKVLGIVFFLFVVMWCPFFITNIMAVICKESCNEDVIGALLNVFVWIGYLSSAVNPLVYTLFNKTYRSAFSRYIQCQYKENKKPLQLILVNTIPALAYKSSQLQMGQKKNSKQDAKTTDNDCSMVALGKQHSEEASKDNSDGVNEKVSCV
In short: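 Kinetic calcium-flux fluorescence (2 min, 1 sec intervals) after compound addition in agonist mode. HTR2A-CHO cells were cultured 18 h, then dye-loaded 1 h at 37 C.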

[12] = biological target: Muscarinic acetylcholine receptor M1 (Homo sapiens) (UniProt P11229); test: Cholinergic receptor muscarinic 1 (CHRM1) small molecule antagonists, cell-based qHTS assay (AID 1963588); note: nearly all actives have a fitted effect of over 40% in size
Muscarinic acetylcholine receptor M1 (Homo sapiens), sequence (P11229 whole entry, looked up): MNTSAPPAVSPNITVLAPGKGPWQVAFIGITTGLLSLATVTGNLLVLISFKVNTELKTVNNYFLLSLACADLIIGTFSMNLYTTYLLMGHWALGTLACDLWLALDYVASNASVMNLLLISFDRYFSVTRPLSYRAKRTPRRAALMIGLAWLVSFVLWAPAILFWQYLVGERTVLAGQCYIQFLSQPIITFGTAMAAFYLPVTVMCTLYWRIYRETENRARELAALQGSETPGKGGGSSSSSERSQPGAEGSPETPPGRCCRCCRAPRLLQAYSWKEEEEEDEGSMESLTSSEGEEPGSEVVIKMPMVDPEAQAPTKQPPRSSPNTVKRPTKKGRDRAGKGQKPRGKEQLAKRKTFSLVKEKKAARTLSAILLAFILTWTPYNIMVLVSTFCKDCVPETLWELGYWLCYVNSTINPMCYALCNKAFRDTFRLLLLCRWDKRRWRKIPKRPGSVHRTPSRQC
In short: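 Compounds were tested at 15 concentrations in three independent runs. Dye-loaded CHRM1-CHO cells were exposed 5 min at room temperature before stimulation by acetylcholine added at 50nM. Intracellular calcium was read kinetically on FDSS for 3 min.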

[13] = biological target: Muscarinic acetylcholine receptor M1 (Homo sapiens) (UniProt P11229); test: Cholinergic receptor muscarinic 1 (CHRM1) small molecule agonists, cell-based qHTS assay (AID 1963589); note: nearly all actives have a fitted effect of over 35% in size
In short: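 Homogeneous fluorescence calcium flux, agonist mode. Human M1-expressing CHO cells; compound dosed at 15 concentrations, three independent runs; signal sampled every 1 sec.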

[14] = cAMP Responsive Elements (CRE) small molecule agonists, cell-based qHTS assay (AID 1963590)
In short: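 HEK 293T cells stably bearing CRE-bla were plated at 2,000 cells per well and rested 18 h. Compounds, positive controls or DMSO were added for 3 h at 37 C. LiveBLAzer B/G substrate was then loaded for 2 h at room temperature.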

[15] = cAMP Responsive Elements (CRE) small molecule antagonists, cell-based qHTS assay (AID 1963591; active = well fitted inhibition curve with a large enough effect in the signal ratio in the repeat runs, not every such curve was filed as active; the % refers to the signal ratio)
In short: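 First, CRE-bla HEK293T cells settled 18 h at 37 C. Next, compound and 0.25 uM final NKH477 were applied for 3 h. Last, LiveBLAzer B/G substrate was loaded for 2 h at room temperature.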

[16] = biological target: Beta-2 adrenergic receptor (Homo sapiens) (UniProt P07550); test: Adrenergic beta2 receptor (ADRB2) small molecule antagonists, cell-based qHTS assay (AID 1963592); note: series mostly up to about 92 µM; nearly all actives have a fitted effect of over 50% in size
Beta-2 adrenergic receptor (Homo sapiens), sequence (P07550 whole entry, looked up): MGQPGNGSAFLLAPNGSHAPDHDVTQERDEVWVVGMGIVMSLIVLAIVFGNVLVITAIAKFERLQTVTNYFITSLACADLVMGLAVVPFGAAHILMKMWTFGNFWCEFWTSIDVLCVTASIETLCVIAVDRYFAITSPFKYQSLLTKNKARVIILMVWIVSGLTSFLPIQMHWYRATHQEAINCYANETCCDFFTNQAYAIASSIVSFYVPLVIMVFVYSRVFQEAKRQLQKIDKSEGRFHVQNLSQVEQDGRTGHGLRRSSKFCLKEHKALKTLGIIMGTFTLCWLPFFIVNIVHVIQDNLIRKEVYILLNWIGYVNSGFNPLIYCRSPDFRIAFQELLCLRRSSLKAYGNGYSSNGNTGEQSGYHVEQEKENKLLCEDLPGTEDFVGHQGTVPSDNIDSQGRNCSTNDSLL
In short: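 Assay format: CHO-ADRB2 cells, 18-20hr seeding at 37C/5% CO2, then compound plus 1nM isoproterenol agonist mix for 0.5hr RT. Homogeneous time-resolved fluorescence cAMP detection after 1hr, expressed as 665/615 nm ratio.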

[17] = biological target: D(2) dopamine receptor (Homo sapiens) (UniProt P14416); test: Dopamine D2 receptor (DRD2) small molecule agonists, cell-based qHTS assay (AID 1963594); note: nearly all actives have a fitted effect of over 35% in size
D(2) dopamine receptor (Homo sapiens), sequence (P14416 whole entry, looked up): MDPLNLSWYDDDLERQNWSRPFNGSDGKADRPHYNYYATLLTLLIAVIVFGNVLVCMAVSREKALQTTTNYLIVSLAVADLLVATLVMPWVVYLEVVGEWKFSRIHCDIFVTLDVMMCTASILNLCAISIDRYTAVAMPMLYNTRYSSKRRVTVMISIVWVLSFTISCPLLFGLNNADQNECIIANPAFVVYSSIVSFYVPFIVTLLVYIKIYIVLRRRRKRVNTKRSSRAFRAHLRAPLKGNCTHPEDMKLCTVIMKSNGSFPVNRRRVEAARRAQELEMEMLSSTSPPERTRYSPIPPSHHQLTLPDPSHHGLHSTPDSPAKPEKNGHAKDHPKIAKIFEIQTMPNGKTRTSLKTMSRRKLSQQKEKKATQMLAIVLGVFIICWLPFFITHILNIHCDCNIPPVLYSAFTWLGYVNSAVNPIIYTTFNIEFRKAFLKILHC
In short: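 cAMP accumulation in DRD2-HEK293 cells measured by HTRF after 1 h detection; compounds added 10 min before NKH477 (200nM […]) forskolin-analogue stimulation, 30 min at room temperature, with Ro20-1724 present at 0.1 mM final.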

[18] = biological target: Beta-2 adrenergic receptor (Homo sapiens) (UniProt P07550); test: Adrenergic beta2 receptor (ADRB2) small molecule agonists, cell-based qHTS assay (AID 1963593);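 note: CHO cells stably overexpressing human ADRB2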
In short: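 CHO cells stably over-expressing ADRB2 were plated overnight at 37C, then dosed with compounds plus a stimulation mix containing 100uM IBMX and 25uM Ro-20-1724 for 0.5hr at room temperature. cAMP was measured by HTRF competition, 1hr.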

[19] = biological target: D(2) dopamine receptor (Homo sapiens) (UniProt P14416); test: Dopamine D2 receptor (DRD2) small molecule antagonists, cell-based qHTS assay (AID 1963595; active = well fitted inhibition curve with a large enough effect in the signal ratio in the repeat runs, with a control signal flat; the % refers to the signal ratio)
In short: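 Stable D2 receptor HEK293 line, 24 h after seeding. Compound preincubated 10 min, then quinpirole (12 nM) with forskolin analogue NKH477 (200 nM), 30 min, room temperature. Detection by time-resolved FRET of cAMP.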

[20] = p53 small molecule agonists, cell-based qHTS assay (AID 1963582; active = well fitted activation curve with a large enough effect in the signal ratio in the repeat runs, not every such curve was filed as active; the % refers to the signal ratio)
In short: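 16 h compound exposure (37 C) of p53 response element–bla cells, preceded by 5 h recovery at 37 C/5% CO2; read-out via LiveBLAzer B/G FRET substrate, 2 h RT, fluorescence intensity.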

Measured: Potency

O=c1[nH]nnc2ccccc12
not listed: [18] | [19] | [20]
inactive: all other assays above

COCc1c(C(C)C)nc(C(C)C)c(/C=C/[C@@H](O)C[C@@H](O)CC(=O)O)c1-c1ccc(F)cc1
not listed: [11] | [12] | [13] | [14] | [15] | [20]
inactive: all other assays above

OCCOCCOCCO
not listed: [10]
inactive: all other assays above

COC(C)COC(C)COC(C)CO (stereo not drawn)
not listed: [10] | [11] | [13] | [19]
inactive: all other assays above

OCc1ccc(Cl)cc1Cl
not listed: [10]
inactive: all other assays above

c1ccc2[nH]cnc2c1
not listed: [10]
inactive: all other assays above

C[C@]12C=CC(=O)C=C1CC[C@@H]1[C@@H]2[C@@H](O)C[C@@]2(C)[C@H]1CC[C@]2(O)C(=O)CO
not listed: [10] | [11] | [12] | [13] | [15]
inactive: all other assays above

FC(F)(F)c1ccc(Cl)c(Cl)c1
not listed: [10]
inactive: all other assays above

CCOC(=O)C(C#N)=C(c1ccccc1)c1ccccc1
not listed: [10] | [12] | [15]
inactive: all other assays above

NC(=O)NC1NC(=O)NC1=O (stereo not drawn)
not listed: [9] | [20]
inactive: all other assays above

O=C1CCCCCCCCCCC1
not listed: [9] | [17]
inactive: all other assays above

c1ccc2scnc2c1
not listed: [10] | [12]
inactive: all other assays above

CC(=O)OC[C@H]1O[C@@](COC(C)=O)(O[C@H]2O[C@H](COC(C)=O)[C@@H](OC(C)=O)[C@H](OC(C)=O)[C@H]2OC(C)=O)[C@@H](OC(C)=O)[C@@H]1OC(C)=O
not listed: [10] | [18]
inactive: all other assays above

NNC(=O)c1ccncc1
not listed: [10] | [11] | [12] | [13]
inactive: all other assays above
